Laboratory results published in the supplement of paper PMC7724964.

T1: TOM1L1 1-150 VHS (domain begin residue: 1, domain end residue: 150), O75674
T1 chain: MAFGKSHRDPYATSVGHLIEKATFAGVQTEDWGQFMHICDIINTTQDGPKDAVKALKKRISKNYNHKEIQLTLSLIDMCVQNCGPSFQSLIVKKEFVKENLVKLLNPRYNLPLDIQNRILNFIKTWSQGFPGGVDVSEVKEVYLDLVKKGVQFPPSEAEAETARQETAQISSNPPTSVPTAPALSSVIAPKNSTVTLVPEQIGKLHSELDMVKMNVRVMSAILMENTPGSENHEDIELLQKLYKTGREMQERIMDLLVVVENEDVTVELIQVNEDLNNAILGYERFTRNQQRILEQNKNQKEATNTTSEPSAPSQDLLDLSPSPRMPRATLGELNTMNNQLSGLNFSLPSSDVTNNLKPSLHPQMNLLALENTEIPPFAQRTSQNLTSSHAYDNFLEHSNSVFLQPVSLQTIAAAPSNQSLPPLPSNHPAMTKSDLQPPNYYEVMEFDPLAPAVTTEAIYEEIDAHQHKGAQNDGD

T2: TRIM11 268-461 SPRY (domain begin residue: 268, domain end residue: 461), Q96F44
T2 chain: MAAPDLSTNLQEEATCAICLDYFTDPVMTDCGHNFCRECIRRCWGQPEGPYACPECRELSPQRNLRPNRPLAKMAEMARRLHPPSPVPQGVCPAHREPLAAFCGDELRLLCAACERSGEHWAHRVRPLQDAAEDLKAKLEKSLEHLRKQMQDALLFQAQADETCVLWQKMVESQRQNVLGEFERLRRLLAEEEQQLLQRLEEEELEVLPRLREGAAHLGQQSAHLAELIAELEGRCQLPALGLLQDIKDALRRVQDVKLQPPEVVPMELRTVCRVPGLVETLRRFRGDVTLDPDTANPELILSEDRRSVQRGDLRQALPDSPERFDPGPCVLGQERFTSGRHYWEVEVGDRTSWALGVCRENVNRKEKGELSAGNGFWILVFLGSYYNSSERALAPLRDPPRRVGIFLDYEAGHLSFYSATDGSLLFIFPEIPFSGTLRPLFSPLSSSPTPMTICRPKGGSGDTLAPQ

T3: TRIM39 319-514 SPRY (domain begin residue: 319, domain end residue: 514), Q9HCM9
T3 chain: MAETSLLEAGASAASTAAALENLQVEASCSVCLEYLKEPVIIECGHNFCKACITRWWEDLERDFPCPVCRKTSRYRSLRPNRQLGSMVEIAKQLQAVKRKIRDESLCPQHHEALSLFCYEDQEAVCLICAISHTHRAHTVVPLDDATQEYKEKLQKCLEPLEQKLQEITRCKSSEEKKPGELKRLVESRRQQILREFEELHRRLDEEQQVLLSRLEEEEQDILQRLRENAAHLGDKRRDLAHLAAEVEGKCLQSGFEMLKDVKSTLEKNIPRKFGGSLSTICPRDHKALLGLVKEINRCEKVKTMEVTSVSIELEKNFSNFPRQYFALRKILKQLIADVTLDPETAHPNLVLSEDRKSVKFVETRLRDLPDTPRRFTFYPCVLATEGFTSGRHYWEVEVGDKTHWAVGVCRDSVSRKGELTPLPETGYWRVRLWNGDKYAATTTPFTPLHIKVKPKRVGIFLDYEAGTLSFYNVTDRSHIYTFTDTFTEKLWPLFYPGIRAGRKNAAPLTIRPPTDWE

T4: TOM1L2 1-153 VHS (domain begin residue: 1, domain end residue: 153), Q6ZVM7
T4 chain: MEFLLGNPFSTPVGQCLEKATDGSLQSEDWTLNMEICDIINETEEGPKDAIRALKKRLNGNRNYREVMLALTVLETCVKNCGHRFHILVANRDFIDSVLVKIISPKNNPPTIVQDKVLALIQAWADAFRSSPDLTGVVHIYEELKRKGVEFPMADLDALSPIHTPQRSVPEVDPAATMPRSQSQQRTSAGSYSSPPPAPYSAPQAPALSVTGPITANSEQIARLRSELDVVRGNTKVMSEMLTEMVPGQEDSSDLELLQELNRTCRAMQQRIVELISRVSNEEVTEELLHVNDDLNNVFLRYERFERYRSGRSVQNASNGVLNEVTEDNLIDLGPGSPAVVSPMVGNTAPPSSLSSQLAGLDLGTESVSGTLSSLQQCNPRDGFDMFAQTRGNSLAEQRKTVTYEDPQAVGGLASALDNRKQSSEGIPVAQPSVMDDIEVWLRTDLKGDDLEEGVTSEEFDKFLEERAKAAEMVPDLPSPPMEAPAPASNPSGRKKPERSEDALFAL


Target: T1, TOM1L1 1-150 VHS (domain begin residue: …
Assay: phage ELISA signal ratio (GST-PRM binding over GST background); higher = stronger binding of peptide-phage to the PRM
How it was run: (§1)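 Each value is the phage ELISA signal on the glutathione S-transferase (GST)-domain fusion divided by the signal on GST alone. Human peptide recognition domains were expressed in 96-well plates, fused to the C-terminus of GST, and selected against an M13 phage library carrying randomized, cysteine-free, glycine-flanked hexadecapeptides on the gene-8 major coat protein. After five selection rounds, approximately 48 individual clones from rounds 4 and 5 were tested by phage ELISA, and positive clones were sequenced.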

Binder | phage ELISA signal ratio
IEWEWLDSKEWWPKEF | 32.5
NNNWWMQWHVEEHEME | 4.26
DFTWLHSEKWWPEEWG | 14.3
FVDWDIPSWWFQQVTS | 15.1
LEWTWYDTWTWPEESQ | 22
ETDKWVPSYLWWANYS | 16.8
VSEGQWRPSYLWWTDD | 4.64
YQMSWMPSEIWWLNYV | 9.38

target: TRIM7 324-511 SPRY (domain begin residue: 324, domain end residue: 511), Q9C029; assay: as above
How it was run: as §1

Binder | phage ELISA signal ratio
GLVYYDVPFDFGVIDW | 13.2
LERKIAWAQQLWKYFV | 6.97
MTMDFHPDWWDVADQW | 29.6

Target: T2, TRIM11 268-461 SPRY (domain begin …
Assay: as above
How it was run: as §1

Binder | phage ELISA signal ratio
VFEFMDRADWPDWVMM | 20.4
GFFQFQALPEWIVYMN | 12.6
HRFVYMEQLPSWLFAV | 23
TELPFTYMTRIPSWVW | 30

target: TOM1 1-153 VHS (domain begin residue: 1, domain end residue: 153), O60784; assay: as above
Sequence (O60784 whole entry): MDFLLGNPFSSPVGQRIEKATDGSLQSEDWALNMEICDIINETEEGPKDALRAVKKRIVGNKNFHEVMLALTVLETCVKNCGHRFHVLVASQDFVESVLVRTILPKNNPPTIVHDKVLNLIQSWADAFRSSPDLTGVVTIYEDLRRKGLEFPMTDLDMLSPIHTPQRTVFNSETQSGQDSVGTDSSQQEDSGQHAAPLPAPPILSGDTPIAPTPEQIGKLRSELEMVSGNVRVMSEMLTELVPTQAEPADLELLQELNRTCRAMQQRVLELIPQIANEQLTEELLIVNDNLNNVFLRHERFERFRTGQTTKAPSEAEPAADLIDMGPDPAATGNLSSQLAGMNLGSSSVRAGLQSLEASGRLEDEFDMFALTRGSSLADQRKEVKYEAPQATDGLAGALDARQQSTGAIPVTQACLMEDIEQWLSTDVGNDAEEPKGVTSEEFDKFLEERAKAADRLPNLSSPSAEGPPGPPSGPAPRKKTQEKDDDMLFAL
How it was run: as §1

Binder | phage ELISA signal ratio
NSWWLDYEERATLHGD | 9.5
EWWLSYDPHWVETISA | 5.42
QVWWEAYEKRLHVETE | 8.09

Target: T3, TRIM39 319-514 SPRY (domain begin …
Assay: as above
How it was run: as §1

Binder | phage ELISA signal ratio
GWYEMEGWGMPKDIET | 3.7

target: TRIM30 281-496 SPRY (domain begin residue: 281, domain end residue: 496); assay: as above
How it was run: as §1

Binder | phage ELISA signal ratio
DVIPWDTWNFWREQDF | 9.37

target: TRIM21 268-465 SPRY (domain begin residue: 268, domain end residue: 465), P19474; assay: as above
Sequence (P19474 whole entry): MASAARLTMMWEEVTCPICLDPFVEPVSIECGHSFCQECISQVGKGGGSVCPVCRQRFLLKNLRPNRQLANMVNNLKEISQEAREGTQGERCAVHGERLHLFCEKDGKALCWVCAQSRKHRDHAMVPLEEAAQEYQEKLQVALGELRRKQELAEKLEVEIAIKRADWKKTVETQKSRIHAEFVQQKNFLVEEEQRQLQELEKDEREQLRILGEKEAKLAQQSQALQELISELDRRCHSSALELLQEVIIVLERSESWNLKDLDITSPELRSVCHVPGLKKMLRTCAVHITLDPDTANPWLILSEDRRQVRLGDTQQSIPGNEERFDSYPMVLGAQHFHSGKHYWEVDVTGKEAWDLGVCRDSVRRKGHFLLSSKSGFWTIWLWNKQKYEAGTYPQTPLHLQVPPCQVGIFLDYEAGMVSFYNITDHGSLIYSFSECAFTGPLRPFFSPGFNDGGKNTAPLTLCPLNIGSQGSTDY
How it was run: as §1

Binder | phage ELISA signal ratio
WEMTLMEEAWATKFEV | 29.9
FEDGWMYQDFLKAPET | 14.1
MHDDLDWVHHMAVPQV | 27.1

target: TRIM25 439-630 SPRY (domain begin residue: 439, domain end residue: 630), Q14258; assay: as above
Sequence (Q14258 whole entry): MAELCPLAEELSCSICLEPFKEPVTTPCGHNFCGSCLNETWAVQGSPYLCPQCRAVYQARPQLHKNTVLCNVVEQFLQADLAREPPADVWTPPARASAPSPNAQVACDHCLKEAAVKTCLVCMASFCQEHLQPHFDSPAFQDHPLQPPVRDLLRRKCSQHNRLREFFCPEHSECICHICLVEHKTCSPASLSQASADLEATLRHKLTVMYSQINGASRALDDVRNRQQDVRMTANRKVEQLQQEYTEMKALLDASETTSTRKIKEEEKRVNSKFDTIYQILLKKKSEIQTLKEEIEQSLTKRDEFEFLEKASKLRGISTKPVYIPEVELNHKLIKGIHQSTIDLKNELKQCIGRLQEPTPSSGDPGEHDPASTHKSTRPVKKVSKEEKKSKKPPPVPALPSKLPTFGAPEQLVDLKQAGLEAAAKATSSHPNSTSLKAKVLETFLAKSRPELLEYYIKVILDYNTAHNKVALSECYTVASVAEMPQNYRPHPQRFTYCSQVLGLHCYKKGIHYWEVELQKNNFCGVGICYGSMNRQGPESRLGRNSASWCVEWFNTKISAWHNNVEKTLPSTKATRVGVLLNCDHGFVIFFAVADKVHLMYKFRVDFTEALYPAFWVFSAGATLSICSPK
How it was run: as §1

Binder | phage ELISA signal ratio
FEDGWMYQDFLKAPET | 9.36
FETPWQIEDVWGMAGF | 27.1

Target: T4, TOM1L2 1-153 VHS (domain begin residue: …
Assay: as above
How it was run: as §1

Binder | phage ELISA signal ratio
IEIPWTQEFIQHWTQG | 18.4
MMFAGLGTPNPYEVTT | 16.9
AFENNQQAILQYMMDV | 22.7
QTPLEAFWEAYDSISW | 23.1
